Data: PubChem BioAssay (EPA / NIEHS)
Results filed as inconclusive are left out. Some compounds were tested as several samples or in several runs, with calls that do not always agree. Calls of active or inactive are those of the source. The calls were made as follows, unless noted: active = hit-call score of the fitted dose curve at least 0.9, where 1 is the maximum; inactive = score below 0.9.

Key:
[1] = biological target: Transcription factor E2F1 (Homo sapiens) (UniProt Q01094); assay: ATG_E2F_CIS: Attagene CIS-FACTORIAL HepG2 Assay for human E2F Transcription Factor 1 (AID 2282935); details: HepG2 Attagene cis-reporter, E2F reporter RNA transcripts; actives raise or lower the signal
Procedure, shortened: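 Endogenous E2F1 activity read through cis-promoter reporter units transfected into HepG2. After 24 h compound treatment, reporter mRNA measured by RT-PCR, HpaI digestion and capillary electrophoresis. Bidirectional fit versus DMSO.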

[2] = ATG_M_61_CIS: Attagene CIS-FACTORIAL HepG2 Assay for M61 Transcription Factor (Internal Marker) (AID 2282937); details: HepG2 Attagene CIS-FACTORIAL M61 internal marker reporter; actives raise or lower the signal
Procedure, shortened: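 Transfect HepG2 with MRTUs; dose 24 h; isolate RNA; reverse-transcribe with DNase I treatment; PCR-amplify, FAM-label and cut with HpaI for 2 h at 37 C; resolve by CE. Bidirectional fitting against DMSO.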

[3] = ATG_GRE_CIS: Attagene CIS-FACTORIAL HepG2 Assay for human Glucocorticoid Response Elements (GRE) (AID 2282947); details: HepG2 GRE cis-reporter, Attagene multiplex mRNA; actives raise or lower the signal
Procedure, shortened: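 Transiently transfected HepG2 cells carrying GRE cis-reporter units (endogenous TF activity) dosed 24 h; reporter mRNA quantified by RT-PCR, 6-FAM labelling, HpaI digestion and capillary electrophoresis. Bidirectional fit versus DMSO baseline.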

[4] = ATG_ISRE_CIS: Attagene CIS-FACTORIAL HepG2 Assay for human Interferon Regulatory Factor 1 (IRF1) binding to an Interferon-Stimulated Response Element (ISRE) (AID 2282948); details: HepG2 ISRE cis-reporter (Attagene), mRNA transcription readout; actives raise or lower the signal
Procedure, shortened: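 Quantitation relies on labelled RT-PCR fragments separated by capillary electrophoresis. Human HepG2 cells bearing cis-promoter reporter constructs were treated 24 h; DMSO served as baseline for bidirectional fitting.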

[5] = biological target: Hypoxia-inducible factor 1-alpha (Homo sapiens) (UniProt Q16665); assay: ATG_HIF1a_CIS: Attagene CIS-FACTORIAL HepG2 Assay for human Hypoxia Inducible Factor 1 (HIF1A) (AID 2282951); details: HepG2 Attagene cis-factorial HIF1a reporter transcription; actives raise or lower the signal
Procedure, shortened: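 After 24 h chemical exposure of reporter-transfected HepG2 cells, reporter cDNA was PCR-amplified, labelled by 6-FAM primer extension (2 min 95 C, 20 s 68 C, 10 min 72 C), HpaI-cut (2 h, 37 C) and analysed by CE.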

[6] = biological target: Hepatocyte nuclear factor 6 (Homo sapiens) (UniProt Q9UBC0); assay: ATG_HNF6_CIS: Attagene CIS-FACTORIAL HepG2 Assay for human Hepatocyte Nuclear Factor 6 (HNF6) (AID 2282952); details: HepG2 Attagene cis-factorial HNF6 reporter transcription; actives raise or lower the signal
Procedure, shortened: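 Cells are HepG2 carrying transiently transfected cis-promoter reporter units. Treatment lasts 24 h, after which reporter transcripts are reverse-transcribed, amplified, FAM-labelled and sized by capillary electrophoresis. DMSO serves as baseline.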

[7] = biological target: Heat shock factor protein 1 (Homo sapiens) (UniProt Q00613); assay: ATG_HSE_CIS: Attagene CIS-FACTORIAL HepG2 Assay for human Heat Shock Transcription Factor 1 (HSE) (AID 2282953); details: HepG2 HSE cis-reporter, Attagene RNA transcription; actives raise or lower the signal
Procedure, shortened: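 After a 24 h incubation with test chemical, transfected HepG2 cells were harvested for RNA; reporter transcripts were measured by RT-PCR and capillary electrophoresis. Values reflect gain or loss of signal relative to DMSO.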

[8] = ATG_MRE_CIS: Attagene CIS-FACTORIAL HepG2 Assay for human Metal Responsive Element (MRE) (AID 2282954); details: HepG2 MRE cis-reporter transcription, Attagene multiplex; actives raise or lower the signal
Procedure, shortened: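 HepG2 cells transiently transfected with cis-element-driven reporter units; mRNA measured 24 h after dosing. Reporter transcripts quantified by RT-PCR, FAM labelling, HpaI digestion and capillary electrophoresis; bidirectional fit versus DMSO.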

[9] = ATG_PBREM_CIS: Attagene CIS-FACTORIAL HepG2 Assay for human Phenobarbital-responsive Enhancer Module (PBREM) (AID 2282955); details: HepG2 PBREM cis-reporter, Attagene multiplexed transcription; actives raise or lower the signal
Procedure, shortened: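 Measures endogenous factor action on a phenobarbital-responsive enhancer module. HepG2 transiently carrying cis reporters, 24 h treatment, mRNA read-out by RT-PCR plus capillary electrophoresis.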

[10] = ATG_PPRE_CIS: Attagene CIS-FACTORIAL HepG2 Assay for human Peroxisome Proliferator-activated Response Element (PPRE) (AID 2282958); details: HepG2 PPRE cis-element reporter, Attagene transcription factor profiling; actives raise or lower the signal
Procedure, shortened: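 PPRE activity in HepG2: transient cis-reporter transfection, 24 h compound incubation, reporter mRNA by RT-PCR and CE fluorescence; gain/loss fitted against DMSO.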

[11] = ATG_TCF_b_cat_CIS: Attagene CIS-FACTORIAL HepG2 Assay for human T-Cell-Factor with beta-catenin (TCF/b-cat) (AID 2282965); details: HepG2 TCF/beta-catenin cis-reporter transcription, actives raise or lower the signal
Procedure, shortened: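 Cells of the HepG2 line carry transiently transfected reporter units whose promoters respond to endogenous factors. Twenty-four hours post-dosing, reporter mRNA induction is measured by fluorescent RT-PCR and capillary electrophoresis, with DMSO as baseline.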

[12] = ATG_M_06_TRANS: Attagene TRANS-FACTORIAL HepG2 Assay for M06 Transcription Factor (Internal Marker) (AID 2282983; active = hit-call score of the fitted dose curve at least 0.9, where 1 is the maximum;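 also: reporter transcript level by RT-PCR then capillary electrophoresis fluorescence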); details: HepG2 Attagene TRANS M06 internal marker reporter
Procedure, shortened: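 Internal-marker background readout from a multiplexed TRANS reporter system in HepG2; 24 h dosing; mRNA induction quantified by RT-PCR plus capillary electrophoresis fluorescence; DMSO as negative control and baseline.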

[13] = biological target: Nuclear receptor subfamily 4 group A member 2 (Homo sapiens) (UniProt P43354); assay: ATG_NURR1_TRANS: Attagene TRANS-FACTORIAL HepG2 Assay for human Nuclear Receptor Related Protein 1 (NURR1) (AID 2282985; active = hit-call score of the fitted dose curve at least 0.9, where 1 is the maximum); details: HepG2 Attagene TRANS reporter, mRNA readout
Procedure, shortened: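 HepG2 cells transiently transfected with NURR1-Gal4 chimera and GAL4-UAS reporter units; after 24 hr compound exposure, reporter mRNA quantified by RT-PCR and capillary electrophoresis; gain of signal fitted against DMSO.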

[14] = biological target: Nuclear respiratory factor 1 (Homo sapiens) (UniProt Q16656); assay: ATG_NRF1_CIS: Attagene CIS-FACTORIAL HepG2 Assay for human Nuclear Respiratory Factor 1 (NRF1) Orphan Gene (AID 2282987); details: HepG2 NRF1 cis-element reporter, Attagene multiplex; actives raise or lower the signal
Procedure, shortened: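 Measured: fluorescent reporter-specific RT-PCR products from transfected HepG2 cells, separated by capillary electrophoresis. Exposure lasted 24 h. Analysis used bidirectional curve fitting with DMSO as negative control.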

[15] = biological target: Retinoic acid receptor RXR-alpha (Homo sapiens) (UniProt P19793); assay: ATG_RXRa_TRANS: Attagene TRANS-FACTORIAL HepG2 Assay for human Retinoid X Receptor alpha (RXRa) (AID 2283012; active = hit-call score of the fitted dose curve at least 0.9, where 1 is the maximum)
Procedure, shortened: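 HepG2 cells transiently transfected with GAL4-UAS reporter units and chimeric RXRa-Gal4 protein, treated 24 h. Reporter mRNA measured by RT-PCR, fluorescent labelling, HpaI digestion and capillary electrophoresis. Induction fitted against DMSO.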

[16] = biological target: Transcriptional activator Myb (Homo sapiens) (UniProt P10242); assay: ATG_Myb_CIS: Attagene CIS-FACTORIAL HepG2 Assay for human Myeloblastosis (Myb) Proto-Oncogene Transcription Factor (AID 2282986); details: HepG2 Attagene CIS-FACTORIAL Myb reporter transcription; actives raise or lower the signal
Procedure, shortened: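 After 24 h of compound dosing, total RNA from transfected HepG2 cells is reverse-transcribed and the reporter sequences amplified, labeled and separated by capillary electrophoresis. Values come from bidirectional fitting against DMSO.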

[17] = biological target: Cellular tumor antigen p53 (Homo sapiens) (UniProt P04637); assay: TOX21_p53_BLA_p2_ratio: Tox21 HCT-116 p53 Agonism Beta-lactamase Assay, Ratio, Phase 2 (AID 2283592; active = hit-call score of the fitted dose curve at least 0.9, where 1 is the maximum)
Procedure, shortened: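 Human colon HCT116 cells with an inducible p53 beta-lactamase reporter are exposed to test chemicals for 16 h at 37C. Reporter induction is read as the 460/530 nm emission ratio after CCF4-AM loading, normalized to DMSO.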

[18] = biological target: Cellular tumor antigen p53 (Homo sapiens) (UniProt P04637); assay: TOX21_p53_BLA_p5_ratio: Tox21 HCT-116 p53 Agonism Beta-lactamase Assay, Ratio, Phase 5 (AID 2283599; active = hit-call score of the fitted dose curve at least 0.9, where 1 is the maximum)
Procedure, shortened: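 HCT-116 p53-bla cells (4000/well) plated 5 h, dosed with compound (217-fold DMSO dilution) for 16 h at 37 C; CCF4-AM substrate 2 h at room temperature. Activity is the 460/530 nm emission ratio (405 nm excitation), fitted in gain-of-signal direction versus DMSO.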

[19] = biological target: Cellular tumor antigen p53 (Homo sapiens) (UniProt P04637); assay: TOX21_p53_BLA_p4_ratio: Tox21 HCT-116 p53 Agonism Beta-lactamase Assay, Ratio, Phase 4 (AID 2283601; active = hit-call score of the fitted dose curve at least 0.9, where 1 is the maximum)
Procedure, shortened: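 HCT-116 p53 beta-lactamase reporter cells (4000/well) preincubated 5 h, then compound (217-fold dilution of DMSO stock) for 16 h at 37C. CCF4-AM substrate added 2 h at room temperature; 460/530 nm emission ratio fitted upward versus DMSO.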

[20] = biological target: Cellular tumor antigen p53 (Homo sapiens) (UniProt P04637); assay: TOX21_p53_BLA_p3_ratio: Tox21 HCT-116 p53 Agonism Beta-lactamase Assay, Ratio, Phase 3 (AID 2283596; active = hit-call score of the fitted dose curve at least 0.9, where 1 is the maximum)
Procedure, shortened: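 HCT116 p53-bla cells (4000/well) given compound in DMSO (217-fold dilution) after 5 h, incubated 16 h at 37C. CCF4-AM substrate 2 h at room temperature; 460/530 nm emission ratio, gain fitted against DMSO.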

Measured: AC50

Chain of Transcriptional activator Myb (Homo sapiens) (P10242 whole entry, looked up): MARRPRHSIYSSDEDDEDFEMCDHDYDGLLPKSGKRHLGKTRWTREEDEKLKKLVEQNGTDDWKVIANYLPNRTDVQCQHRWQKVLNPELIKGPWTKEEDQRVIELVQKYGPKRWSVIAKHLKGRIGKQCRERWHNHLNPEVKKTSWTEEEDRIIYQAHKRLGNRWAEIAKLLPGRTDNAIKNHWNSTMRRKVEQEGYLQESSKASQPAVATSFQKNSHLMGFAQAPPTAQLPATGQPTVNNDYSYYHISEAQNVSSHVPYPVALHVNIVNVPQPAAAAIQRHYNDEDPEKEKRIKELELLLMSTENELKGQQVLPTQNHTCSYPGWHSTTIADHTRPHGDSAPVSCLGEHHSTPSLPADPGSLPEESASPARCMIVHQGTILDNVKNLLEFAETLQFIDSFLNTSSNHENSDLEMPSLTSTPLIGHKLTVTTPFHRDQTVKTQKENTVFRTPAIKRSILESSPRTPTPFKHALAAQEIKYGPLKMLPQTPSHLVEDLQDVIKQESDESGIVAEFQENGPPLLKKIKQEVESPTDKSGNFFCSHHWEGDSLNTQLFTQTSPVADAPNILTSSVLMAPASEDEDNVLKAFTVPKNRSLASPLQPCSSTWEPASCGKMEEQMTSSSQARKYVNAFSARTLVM
Chain of Retinoic acid receptor RXR-alpha (Homo sapiens) (P19793 whole entry, looked up, the tested form may be a part): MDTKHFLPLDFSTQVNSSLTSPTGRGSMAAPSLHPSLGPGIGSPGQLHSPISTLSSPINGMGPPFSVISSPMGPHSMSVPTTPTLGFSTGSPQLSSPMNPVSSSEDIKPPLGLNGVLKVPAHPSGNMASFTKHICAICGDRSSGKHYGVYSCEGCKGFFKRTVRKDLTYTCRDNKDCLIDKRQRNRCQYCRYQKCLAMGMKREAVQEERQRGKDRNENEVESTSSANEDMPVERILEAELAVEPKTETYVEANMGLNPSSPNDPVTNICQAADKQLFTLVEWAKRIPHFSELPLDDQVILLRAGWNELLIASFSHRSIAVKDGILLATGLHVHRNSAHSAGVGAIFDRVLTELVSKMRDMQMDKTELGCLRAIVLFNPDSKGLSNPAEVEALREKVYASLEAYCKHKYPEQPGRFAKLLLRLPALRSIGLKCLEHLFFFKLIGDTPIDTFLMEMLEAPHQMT
Chain of Heat shock factor protein 1 (Homo sapiens) (Q00613 whole entry, looked up): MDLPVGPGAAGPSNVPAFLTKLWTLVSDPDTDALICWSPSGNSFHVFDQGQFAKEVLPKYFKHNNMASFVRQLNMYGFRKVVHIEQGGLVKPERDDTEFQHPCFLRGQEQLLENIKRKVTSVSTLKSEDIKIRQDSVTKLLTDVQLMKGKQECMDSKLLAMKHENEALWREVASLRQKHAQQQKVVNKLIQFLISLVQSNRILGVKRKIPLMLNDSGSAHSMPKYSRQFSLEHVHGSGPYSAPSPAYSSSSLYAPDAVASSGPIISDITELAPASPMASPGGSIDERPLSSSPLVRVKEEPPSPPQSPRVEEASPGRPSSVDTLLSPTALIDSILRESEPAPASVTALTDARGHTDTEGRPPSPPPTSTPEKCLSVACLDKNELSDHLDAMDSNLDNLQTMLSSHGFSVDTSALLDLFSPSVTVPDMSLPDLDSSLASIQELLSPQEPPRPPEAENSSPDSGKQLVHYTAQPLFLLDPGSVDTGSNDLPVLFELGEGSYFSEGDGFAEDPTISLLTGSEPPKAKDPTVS
Chain of Nuclear receptor subfamily 4 group A member 2 (Homo sapiens) (P43354 whole entry, looked up, the tested form may be a part): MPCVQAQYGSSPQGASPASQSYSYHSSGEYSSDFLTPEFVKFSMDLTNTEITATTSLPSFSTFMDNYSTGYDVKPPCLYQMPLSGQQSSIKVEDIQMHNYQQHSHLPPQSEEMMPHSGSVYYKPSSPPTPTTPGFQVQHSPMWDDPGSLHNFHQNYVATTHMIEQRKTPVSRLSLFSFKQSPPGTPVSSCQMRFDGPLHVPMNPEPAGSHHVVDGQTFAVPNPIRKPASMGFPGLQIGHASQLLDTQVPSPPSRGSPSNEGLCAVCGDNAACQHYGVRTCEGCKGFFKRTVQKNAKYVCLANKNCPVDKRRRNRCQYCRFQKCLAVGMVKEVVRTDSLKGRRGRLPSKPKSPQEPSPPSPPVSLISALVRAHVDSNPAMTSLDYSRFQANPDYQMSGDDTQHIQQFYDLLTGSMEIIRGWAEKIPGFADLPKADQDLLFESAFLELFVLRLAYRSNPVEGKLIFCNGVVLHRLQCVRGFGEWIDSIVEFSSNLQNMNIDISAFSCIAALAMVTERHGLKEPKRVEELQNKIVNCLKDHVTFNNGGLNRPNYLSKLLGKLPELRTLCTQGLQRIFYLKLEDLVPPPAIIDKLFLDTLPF
Chain of Hypoxia-inducible factor 1-alpha (Homo sapiens) (Q16665 whole entry, looked up): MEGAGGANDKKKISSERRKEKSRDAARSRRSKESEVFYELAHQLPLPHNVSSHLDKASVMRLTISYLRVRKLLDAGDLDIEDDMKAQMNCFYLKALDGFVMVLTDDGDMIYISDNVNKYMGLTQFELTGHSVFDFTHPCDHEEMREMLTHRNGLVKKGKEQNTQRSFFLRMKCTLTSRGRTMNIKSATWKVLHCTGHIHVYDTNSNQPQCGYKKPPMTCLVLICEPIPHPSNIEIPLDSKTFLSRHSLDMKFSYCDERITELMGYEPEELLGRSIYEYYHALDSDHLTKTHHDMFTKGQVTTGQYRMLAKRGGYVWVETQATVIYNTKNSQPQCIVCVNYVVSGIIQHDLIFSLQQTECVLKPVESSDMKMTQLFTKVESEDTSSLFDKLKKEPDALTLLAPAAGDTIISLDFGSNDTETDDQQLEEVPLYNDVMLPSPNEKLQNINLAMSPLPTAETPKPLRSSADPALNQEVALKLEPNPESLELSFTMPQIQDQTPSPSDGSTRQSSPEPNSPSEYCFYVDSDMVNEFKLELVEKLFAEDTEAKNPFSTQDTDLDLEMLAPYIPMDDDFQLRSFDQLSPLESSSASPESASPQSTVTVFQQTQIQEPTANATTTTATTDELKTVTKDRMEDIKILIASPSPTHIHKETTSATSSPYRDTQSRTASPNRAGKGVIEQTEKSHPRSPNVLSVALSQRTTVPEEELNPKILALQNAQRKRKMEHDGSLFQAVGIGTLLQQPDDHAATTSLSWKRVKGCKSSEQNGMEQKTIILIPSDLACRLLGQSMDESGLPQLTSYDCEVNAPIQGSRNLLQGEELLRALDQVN
Chain of Cellular tumor antigen p53 (Homo sapiens) (P04637 whole entry, looked up): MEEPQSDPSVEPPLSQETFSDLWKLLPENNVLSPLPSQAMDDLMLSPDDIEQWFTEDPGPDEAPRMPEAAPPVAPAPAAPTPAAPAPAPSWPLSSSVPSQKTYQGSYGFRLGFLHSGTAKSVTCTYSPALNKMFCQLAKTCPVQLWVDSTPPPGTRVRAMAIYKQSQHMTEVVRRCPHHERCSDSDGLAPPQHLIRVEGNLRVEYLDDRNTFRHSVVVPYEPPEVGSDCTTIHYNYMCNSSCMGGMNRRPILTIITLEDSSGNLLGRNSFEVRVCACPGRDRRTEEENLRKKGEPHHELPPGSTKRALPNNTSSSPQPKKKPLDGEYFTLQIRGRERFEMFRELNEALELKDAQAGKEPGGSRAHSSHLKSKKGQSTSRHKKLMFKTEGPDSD
Chain of Hepatocyte nuclear factor 6 (Homo sapiens) (Q9UBC0 whole entry, looked up): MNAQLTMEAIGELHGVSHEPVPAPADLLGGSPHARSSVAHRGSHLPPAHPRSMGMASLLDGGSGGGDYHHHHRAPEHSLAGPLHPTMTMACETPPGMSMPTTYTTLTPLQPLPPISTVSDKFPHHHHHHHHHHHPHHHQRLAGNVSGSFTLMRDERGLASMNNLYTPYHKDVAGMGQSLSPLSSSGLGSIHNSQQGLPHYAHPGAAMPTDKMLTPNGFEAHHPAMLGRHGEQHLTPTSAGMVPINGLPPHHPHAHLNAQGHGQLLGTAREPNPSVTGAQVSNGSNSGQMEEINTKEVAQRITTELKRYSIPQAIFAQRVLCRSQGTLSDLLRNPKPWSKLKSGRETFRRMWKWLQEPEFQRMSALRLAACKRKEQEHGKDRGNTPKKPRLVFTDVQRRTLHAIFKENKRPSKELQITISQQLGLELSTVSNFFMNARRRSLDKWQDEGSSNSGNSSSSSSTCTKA
Chain of Nuclear respiratory factor 1 (Homo sapiens) (Q16656 whole entry, looked up): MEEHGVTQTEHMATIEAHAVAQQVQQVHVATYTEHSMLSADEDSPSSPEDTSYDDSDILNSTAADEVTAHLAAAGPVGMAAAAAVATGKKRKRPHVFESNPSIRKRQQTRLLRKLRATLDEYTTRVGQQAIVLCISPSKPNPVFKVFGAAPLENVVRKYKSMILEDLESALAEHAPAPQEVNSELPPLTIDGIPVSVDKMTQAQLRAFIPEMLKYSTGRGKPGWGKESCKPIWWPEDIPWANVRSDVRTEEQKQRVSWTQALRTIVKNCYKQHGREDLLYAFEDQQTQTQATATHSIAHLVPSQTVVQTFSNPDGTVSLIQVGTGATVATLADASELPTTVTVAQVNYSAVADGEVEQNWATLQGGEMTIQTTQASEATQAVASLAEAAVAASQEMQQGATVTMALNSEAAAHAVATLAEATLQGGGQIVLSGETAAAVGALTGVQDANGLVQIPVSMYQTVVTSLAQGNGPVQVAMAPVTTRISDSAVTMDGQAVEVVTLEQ
Chain of Transcription factor E2F1 (Homo sapiens) (Q01094 whole entry, looked up): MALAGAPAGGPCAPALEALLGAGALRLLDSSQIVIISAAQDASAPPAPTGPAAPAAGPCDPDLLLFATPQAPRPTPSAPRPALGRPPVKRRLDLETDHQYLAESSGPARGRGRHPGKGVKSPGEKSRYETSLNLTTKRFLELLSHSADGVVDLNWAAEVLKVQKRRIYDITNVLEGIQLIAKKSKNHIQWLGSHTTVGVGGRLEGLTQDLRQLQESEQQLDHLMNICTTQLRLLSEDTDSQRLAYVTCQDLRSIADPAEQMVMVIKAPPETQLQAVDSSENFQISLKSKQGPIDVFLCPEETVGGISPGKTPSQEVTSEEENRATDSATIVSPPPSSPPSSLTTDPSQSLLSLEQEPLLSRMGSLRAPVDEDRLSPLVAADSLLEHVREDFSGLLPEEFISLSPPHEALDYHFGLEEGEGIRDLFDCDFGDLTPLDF

Nc1c(Cl)c(Cl)c(Cl)c(Cl)c1Cl
not listed: [16] | [17] | [18] | [19] | [20]
inactive: all other assays above

CCOP(O)OCC
not listed: [1] | [4] | [5] | [14] | [17] | [18] | [19] | [20]
inactive: all other assays above

CCc1cccc(C)c1N(C(=O)CCl)[C@@H](C)COC
active: [8] 31.3 µM
not listed: [3] | [7] | [10] | [14] | [15] | [16] | [20]
inactive: all other assays above

N#Cc1cc(I)c(O)c(I)c1
active: [10] 29.1 µM | [17] 9.91 µM | [20] 6.09 µM | [18] 55.8 µM | [19] 13.9 µM
not listed: [4] | [5] | [7] | [12] | [13] | [14]
inactive: all other assays above

CN(N=O)c1ccccc1
inactive: [1] | [2] | [3] | [5] | [6] | [8] | [9] | [10] | [12] | [16] | [14]

ClCCCCCCCl
inactive: [2] | [3] | [5] | [6] | [7] | [8] | [9] | [12] | [13] | [14]

CCCC=NO
not listed: [10] | [11] | [12] | [13] | [14] | [16] | [19]
inactive: all other assays above

O=c1[nH]c(Cl)c(Cl)cc1Cl
active: [5] 59.5 µM | [10] 15.8 µM
not listed: [1] | [3] | [8] | [12] | [13]
inactive: all other assays above

[CH3][Sn]([Cl])([Cl])[Cl]
not listed: [2] | [5] | [8] | [13] | [15] | [17]
inactive: all other assays above

CCOP(=O)(OCC)Oc1ccc([N+](=O)[O-])cc1
not listed: [2] | [3] | [5] | [6] | [8] | [13] | [14] | [17]
inactive: all other assays above

Clc1ccc(-c2ccccc2)cc1
not listed: [11] | [17] | [18] | [19] | [20]
inactive: all other assays above

O=[N+]([O-])O
inactive: [2] | [3] | [4] | [5] | [6] | [11] | [12] | [16] | [14]

Nc1cc(Cl)cc(Cl)c1
active: [11] 79 µM
not listed: [3] | [6] | [7] | [12] | [15]
inactive: all other assays above

Nc1ccccc1C(=O)OCCc1ccccc1
active: [5] 31.9 µM | [9] 21.3 µM
not listed: [1] | [8] | [10]
inactive: all other assays above

CC(C)(Cl)Cl
not listed: [7] | [12] | [13] | [15] | [16]
inactive: all other assays above

CCOC(=O)N(C)N=O
not listed: [2] | [5] | [6] | [7] | [9] | [13] | [19]
inactive: all other assays above

COc1ncc(F)c2nc(S(=O)(=O)Nc3c(F)cccc3F)nn12
inactive: [1] | [2] | [3] | [4] | [8] | [9] | [11] | [13] | [16] | [14] | [15]

O=C1Nc2ccc(Cl)cc2C(c2ccccc2)=NC1O (stereo unspecified)
inactive: [1] | [2] | [4] | [5] | [9] | [10] | [12] | [16] | [15] | [17] | [18] | [19]
active: [18] 77.3 µM | [19] 86.7 µM

O=C(O)COc1ccccc1
not listed: [13] | [16]
inactive: all other assays above
